From the supplement of paper PMC4709259
Counter-ions that a name gives are not always drawn. ± gives the standard deviation.

What was measured:
Jurkat [1] = assay: mean cell size (FSC-A) relative to DMSO control (fraction of control); higher = larger cells; conditions: 48 h
Summary of the method: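 Jurkat cells seeded at 600 cells/µl were incubated 1 h, then exposed for 48h to the Enzo Screen-Well FDA Approved Drug Library v2.0 at 25µM in 0.9% (v/v) final DMSO. Drugs that cut counts below 20% of controls were diluted 10-fold and retested, down to 25nM. Cell count and mean cell size (forward scatter area) were read on an Accuri C6 flow cytometer, relative to solvent-only controls. Plates held 6-12 controls; values are means of 3 biological replicates.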

Jurkat [2] = assay: cell count relative to DMSO control (fraction of control); higher = more cells (less growth inhibition); conditions: 48 h

SMILES | mean cell size (Jurkat [1]) | cell count (Jurkat [2])
Cc1ccc(O)c([C@H](CCN(C(C)C)C(C)C)c2ccccc2)c1 [Tolterodine Tartrate] (concentration: 25 µM) | 0.935 ± 0.022 | 1.14 ± 0.059
NCCCC[C@H](N[C@@H](CCc1ccccc1)C(=O)O)C(=O)N1CCC[C@H]1C(=O)O [Lisinopril·2H2O] (concentration: 25 µM) | 0.955 ± 0.022 | 0.884 ± 0.075
Cn1c(=O)c2c(ncn2CC(O)CO)n(C)c1=O (configuration not stated) [Dyphylline] (concentration: 25 µM) | 0.966 ± 0.022 | 0.81 ± 0.037
CCCNCC(O)COc1ccccc1C(=O)CCc1ccccc1 (configuration not stated) [Propafenone·HCl] (concentration: 25 µM) | 1.06 ± 0.02 | 0.605 ± 0.13
CC(C[N+](C)(C)C)OC(N)=O (configuration not stated) [Bethanechol Chloride] (concentration: 25 µM) | 0.926 ± 0.034 | 0.393 ± 0.12
CC(C(=O)O)c1cccc(Oc2ccccc2)c1 (configuration not stated) [Fenoprofen Calcium] (concentration: 25 µM) | 0.901 ± 0.05 | 0.314 ± 0.15
C[C@@H](O)[C@H]1C(=O)N2C(C(=O)O)=C(S[C@@H]3CN[C@H](CNS(N)(=O)=O)C3)[C@H](C)[C@H]12 [Doripenem] (concentration: 25 µM) | 0.94 ± 0.011 | 0.963 ± 0.12
C=CC(N)CCC(=O)O (configuration not stated) [Vigabatrin] (concentration: 25 µM) | 1.002 ± 0.0073 | 0.829 ± 0.075
CCN(CC)C(=O)C1(c2ccccc2)CC1CN (configuration not stated) [Milnacipran·HCl] (concentration: 25 µM) | 0.977 ± 0.032 | 0.792 ± 0.1
CCCC(=O)Nc1ccc(OCC(O)CNC(C)C)c(C(C)=O)c1 (configuration not stated) [Acebutolol·HCl] (concentration: 25 µM) | 1.04 ± 0.041 | 0.798 ± 0.17
Cc1c2oc3c(C)ccc(C(=O)N[C@@H]4C(=O)N[C@H](C(C)C)C(=O)N5CCC[C@H]5C(=O)N(C)CC(=O)N(C)[C@@H](C(C)C)C(=O)O[C@@H]4C)c3nc-2c(C(=O)N[C@@H]2C(=O)N[C@H](C(C)C)C(=O)N3CCC[C@H]3C(=O)N(C)CC(=O)N(C)[C@@H](C(C)C)C(=O)O[C@@H]2C)c(N)c1=O [Dactinomycin (= Actinomycin D)] (concentration: 25 nM) | 0.784 ± 0.019 | 0.49 ± 0.11
COc1ccc(CC2c3cc(OC)c(OC)cc3CC[N+]2(C)CCC(=O)OCCCCCOC(=O)CC[N+]2(C)CCc3cc(OC)c(OC)cc3C2Cc2ccc(OC)c(OC)c2)cc1OC (configuration not stated) [Atracurium Besylate] (concentration: 25 µM) | 1.04 ± 0.008 | 0.264 ± 0.023
O=C1CN(/N=C/c2ccc([N+](=O)[O-])o2)C(=O)N1 [Nitrofurantoin] (concentration: 2.5 µM) | 0.955 ± 0.019 | 0.66 ± 0.029
N[C@@H](CC(=O)N1CCn2c(nnc2C(F)(F)F)C1)Cc1cc(F)c(F)cc1F [Sitagliptin Phosphate] (concentration: 25 µM) | 0.999 ± 0.021 | 0.554 ± 0.18
Nc1nc(/C(=C/CC(=O)O)C(=O)N[C@@H]2C(=O)N3C(C(=O)O)=CCS[C@H]23)cs1 [Ceftibuten] (concentration: 25 µM) | 0.925 ± 0.016 | 1.11 ± 0.031
Nc1nc(=O)[nH]cc1F [Flucytosine] (concentration: 25 µM) | 0.997 ± 0.035 | 0.919 ± 0.025
CC(C)OC(=O)CCC/C=C\C[C@@H]1[C@@H](CC[C@@H](O)CCc2ccccc2)[C@H](O)C[C@@H]1O [Latanoprost] (concentration: 25 µM) | 0.981 ± 0.046 | 0.534 ± 0.18
OC(CNCC(O)C1CCc2cc(F)ccc2O1)C1CCc2cc(F)ccc2O1 (configuration not stated) [Nebivolol·HCl] (concentration: 25 µM) | 1.15 ± 0.094 | 0.483 ± 0.11
CC1=Nc2ccc(Cl)cc2S(=O)(=O)N1 [Diazoxide] (concentration: 25 µM) | 1.01 ± 0.064 | 0.916 ± 0.04
CC(=O)Oc1ccccc1C(=O)O [Aspirin (Acetylsalicylic Acid)] (concentration: 25 µM) | 0.9355 ± 0.0074 | 0.97 ± 0.082
CC(C(=O)O)c1cccc(C(=O)c2ccccc2)c1 (configuration not stated) [Ketoprofen] (concentration: 25 µM) | 0.929 ± 0.0063 | 0.722 ± 0.029
CC(=O)O[C@H]1C(=O)[C@@]2(C)[C@H]([C@H](OC(=O)c3ccccc3)[C@]3(O)C[C@H](OC(=O)[C@H](O)[C@@H](NC(=O)c4ccccc4)c4ccccc4)C(C)=C1C3(C)C)[C@]1(OC(C)=O)CO[C@@H]1C[C@@H]2O [Paclitaxel (Taxol)] (concentration: 25 nM) | 1.07 ± 0.022 | 0.4 ± 0.048
Cc1cc(C)cc(OCC2CNC(=O)O2)c1 (configuration not stated) [Metaxalone] (concentration: 25 µM) | 0.998 ± 0.054 | 0.853 ± 0.17
CNC[C@H](O)c1cccc(O)c1 [Phenylephrine] (concentration: 25 µM) | 0.999 ± 0.036 | 0.873 ± 0.15
Cc1cccc(C)c1OCC(=O)N[C@@H](Cc1ccccc1)[C@@H](O)C[C@H](Cc1ccccc1)NC(=O)[C@H](C(C)C)N1CCCNC1=O [Lopinavir] (concentration: 25 µM) | 0.8546 ± 0.0077 | 0.373 ± 0.029
O=C(N[C@H](CO)[C@H](O)c1ccc([N+](=O)[O-])cc1)C(Cl)Cl [Chloramphenicol] (concentration: 25 µM) | 0.949 ± 0.022 | 0.819 ± 0.078

SMILES | mean cell size (Jurkat [1]) | cell count (Jurkat [2])
Nc1ccc(C(=O)NCC(=O)O)cc1 [Aminohippurate·Na] (concentration: 25 µM) | 0.995 ± 0.044 | 0.792 ± 0.089
CC(C)(O)c1ccccc1CC[C@@H](SCC1(CC(=O)O)CC1)c1cccc(/C=C/c2ccc3ccc(Cl)cc3n2)c1 [Montelukast·Na] (concentration: 25 µM) | 1.02 ± 0.077 | 0.476 ± 0.16
CCN(CC)CCCC(C)Nc1ccnc2cc(Cl)ccc12 (configuration not stated) [Chloroquine Diphosphate] (concentration: 25 µM) | 0.947 ± 0.025 | 1.03 ± 0.099
COc1ccnc(C[S+]([O-])c2nc3cc(OC(F)F)ccc3[nH]2)c1OC (configuration not stated) [Pantoprazole] (concentration: 25 µM) | 0.9065 ± 0.0044 | 0.85 ± 0.034
CC(C)(C#N)c1cc(Cn2cncn2)cc(C(C)(C)C#N)c1 [Anastrozole] (concentration: 25 µM) | 0.98 ± 0.021 | 0.933 ± 0.054
CC(C)NCC(O)COc1ccc(COCCOC(C)C)cc1 (configuration not stated) [Bisoprolol Fumarate] (concentration: 25 µM) | 0.964 ± 0.046 | 0.732 ± 0.035
CC(=O)/N=c1/sc(S(N)(=O)=O)nn1C [Methazolamide] (concentration: 25 µM) | 1.02 ± 0.035 | 0.925 ± 0.091
COc1ccccc1OCC(O)COC(N)=O (configuration not stated) [Methocarbamol] (concentration: 25 µM) | 0.969 ± 0.057 | 0.715 ± 0.14
CC1=C(CC(=O)O)c2cc(F)ccc2/C1=C\c1ccc([S+](C)[O-])cc1 (configuration not stated) [Sulindac] (concentration: 25 µM) | 0.988 ± 0.019 | 0.782 ± 0.083
NCCNCCNCCN [Trientine Dihydrochloride] (concentration: 25 µM) | 0.949 ± 0.04 | 1.02 ± 0.14
O=C(CCCN1CCC(O)(c2ccc(Cl)cc2)CC1)c1ccc(F)cc1 [Haloperidol] (concentration: 25 µM) | 1.04 ± 0.057 | 0.609 ± 0.16
CC(N)C12CC3CC(CC(C3)C1)C2 (configuration not stated) [Rimantadine·HCl] (concentration: 25 µM) | 1.02 ± 0.055 | 0.697 ± 0.067
CN(C)CC/C=C1/c2ccccc2COc2ccc(CC(=O)O)cc21 [Olopatadine] (concentration: 25 µM) | 0.976 ± 0.029 | 0.929 ± 0.1
CCc1nn(CCCN2CCN(c3cccc(Cl)c3)CC2)c(=O)n1CCOc1ccccc1 [Nefazodone·HCl] (concentration: 25 µM) | 0.924 ± 0.015 | 0.601 ± 0.02
COc1ccccc1Oc1c(NS(=O)(=O)c2ccc(C(C)(C)C)cc2)nc(-c2ncccn2)nc1OCCO [Bosentan] (concentration: 25 µM) | 0.975 ± 0.018 | 0.675 ± 0.068
COC(=O)Nc1nc2cc(C(=O)c3ccccc3)ccc2[nH]1 [Mebendazole] (concentration: 250 nM) | 0.965 ± 0.029 | 0.686 ± 0.074
Cc1ccc(C(=O)c2ccc(CC(=O)O)n2C)cc1 [Tolmetin·Na] (concentration: 25 µM) | 0.964 ± 0.035 | 0.912 ± 0.11
CCC[C@@H]1C[C@@H](C(=O)N[C@@H]([C@H]2O[C@H](SC)[C@H](O)[C@@H](O)[C@H]2O)[C@H](C)Cl)N(C)C1 [Clindamycin·HCl] (concentration: 25 µM) | 1.07 ± 0.062 | 0.805 ± 0.14
CC1(C)O[C@@H]2C[C@H]3[C@@H]4CCC5=CC(=O)C=C[C@]5(C)[C@H]4[C@@H](O)C[C@]3(C)[C@]2(C(=O)CO)O1 [Desonide] (concentration: 25 µM) | 0.948 ± 0.027 | 0.857 ± 0.014
NCc1ccc(S(N)(=O)=O)cc1 [Mafenide·HCl] (concentration: 25 µM) | 0.92 ± 0.056 | 1.17 ± 0.04
CN(C)/N=N/c1[nH]cnc1C(N)=O [Dacarbazine] (concentration: 25 µM) | 0.981 ± 0.048 | 0.836 ± 0.093
CC[C@@H]1/C=C(\C)C[C@H](C)C[C@H](OC)[C@H]2O[C@@](O)(C(=O)C(=O)N3CCCC[C@H]3C(=O)O[C@H](/C(C)=C/[C@@H]3CC[C@H](Cl)[C@H](OC)C3)[C@H](C)[C@@H](O)CC1=O)[C@H](C)C[C@@H]2OC [Pimecrolimus] (concentration: 25 µM) | 0.822 ± 0.021 | 0.692 ± 0.099
Cn1c(=O)c2[nH]cnc2n(C)c1=O [Aminophylline] (concentration: 25 µM) | 0.96 ± 0.035 | 0.984 ± 0.066
NC[C@H]1O[C@H](O[C@H]2[C@H](O)[C@@H](O[C@H]3O[C@H](CO)[C@@H](O)[C@H](N)[C@H]3O)[C@H](N)C[C@@H]2N)[C@H](O)[C@@H](O)[C@@H]1O [Kanamycin Sulfate] (concentration: 25 µM) | 0.919 ± 0.013 | 1.06 ± 0.08
CCOC(=O)c1ccc(C#Cc2ccc3c(c2)C(C)(C)CCS3)nc1 [Tazarotene] (concentration: 25 µM) | 0.894 ± 0.021 | 0.698 ± 0.18
